Screens as filed in PubChem BioAssay.
SMARCA2 act – increases SMARCA2 function in MMTV reporter cells; MG213 cells, MMTV-luciferase reporter, dexamethasone, overnight; activation, % at 9.1 µM; 370,000 compounds, 1% hits; in the data active = activation above about 7.8%;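 note: 0% = vehicle wells and 100% = reference activator wells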
DAX1 inh-1 – inhibitors of human orphan nuclear receptor DAX1 (NR0B1); 340,000 compounds, 0.99% hits; HEK293 Gal4-DAX1 luciferase reporter, luminescence; inhibition, % at 6.75 µM;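 active = inhibition above the mean over all tested compounds plus 3 SD, cut at about 4.2% in these data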;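 note: 0% = DAX1-transfected cells with DMSO and 100% = empty-vector control cells with DMSO; inhibition shows as a rise in luminescence from relieved DAX1 repression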
Target sequence (P51843 207-470 limits assumed): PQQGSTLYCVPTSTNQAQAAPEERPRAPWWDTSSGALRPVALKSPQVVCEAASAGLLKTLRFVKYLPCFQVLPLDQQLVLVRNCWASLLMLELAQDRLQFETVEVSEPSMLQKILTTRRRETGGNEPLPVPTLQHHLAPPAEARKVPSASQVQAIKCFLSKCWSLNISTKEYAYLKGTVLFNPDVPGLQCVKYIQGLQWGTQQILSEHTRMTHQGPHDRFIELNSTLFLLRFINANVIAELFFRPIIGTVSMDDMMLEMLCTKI
ssDAF12 agonist – activates DAF-12 receptor from parasite S. stercoralis. HEK293 ssDAF-12/GRIP1 lit1-tk-luc reporter, luminescence; % of 3 µM dafachronic acid response. activation, % at 6.8 µM. 370,000 compounds, 1% hits;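 active = activation above the mean over all tested compounds plus 3 SD, cut at about 0.9% in these data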;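 note: 0% = DMSO-only wells and 100% = 3 µM delta7-dafachronic acid wells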
hcDAF-12 act – H. contortus DAF-12 activation, primary screen. HEK293 hcDAF-12 lit1-tk-luc reporter, luminescence; 0% DMSO, 100% Δ7-dafachronic acid. activation, % at 6.8 µM. 370,000 compounds, 1.4% hits. AID 652067;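 active = activation above the mean of all tested compounds plus 3 SD, cut at about 5.5% in these data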;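 note: 100% = response to 3 µM Δ7-dafachronic acid high control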
hgDAF-12 ag – activates the H. glycines DAF-12 receptor ligand-binding domain | HEK293 GAL4-hgDAF12 UAS-luciferase reporter, agonist luminescence; normalized to butyrate control | activation, % at 6.8 µM | 370,000 compounds, 1.8% hits | AID 687014;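 active = activation above a cutoff set at the mean of all screened compounds plus 3 SD, cut at about 10% in these data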;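 note: 0% = DMSO wells and 100% = sodium butyrate wells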
DAX1 inh-2 – blocks DAX1 repression of SF-1 activated StAR promoter; HEK293T StAR-luciferase reporter, SF-1/DAX-1 repression relief; inhibition, % at 6.8 µM; 370,000 compounds, 1.1% hits;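 active = inhibition above the mean over all tested compounds plus 3 SD, cut at about 3.6% in these data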;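 note: 0% = DAX-1 cells with DMSO and 100% = cells lacking DAX-1 with DMSO; higher inhibition means more luminescence from relief of DAX-1 repression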
LXR ag – activates human LXR-beta, counter-screen for hcDAF-12 agonists; shares compounds with hcDAF-12 act; HEK293 Gal4-LXR tk-luc reporter, luminescence, 24 h; normalized: DMSO 0%, positive control 100%; activation, % at 6.8 µM; 3,400 tested, under 10 active;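 active = mean percent activation of the reporter above a cutoff set as the average over tested compounds plus their standard deviation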
Target sequence (P55055 whole entry, looked up, the tested form may be a part): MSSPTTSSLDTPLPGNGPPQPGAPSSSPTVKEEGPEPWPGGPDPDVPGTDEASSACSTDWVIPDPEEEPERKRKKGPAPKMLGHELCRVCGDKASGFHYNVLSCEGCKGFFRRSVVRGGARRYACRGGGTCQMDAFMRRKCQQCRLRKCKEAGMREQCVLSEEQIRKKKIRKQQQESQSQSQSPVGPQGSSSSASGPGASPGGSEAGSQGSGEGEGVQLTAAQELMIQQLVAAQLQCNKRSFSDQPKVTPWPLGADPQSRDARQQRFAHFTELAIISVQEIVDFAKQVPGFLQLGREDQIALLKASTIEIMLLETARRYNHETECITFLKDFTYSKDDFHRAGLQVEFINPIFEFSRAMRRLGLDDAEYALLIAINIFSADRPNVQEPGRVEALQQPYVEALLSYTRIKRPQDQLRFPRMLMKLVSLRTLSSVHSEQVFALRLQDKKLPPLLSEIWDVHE
hcDAF12 ag – confirmation of H. contortus DAF-12 agonists; shares compounds with hcDAF-12 act; HEK293 hcDAF-12 lit1-tk-luc reporter, luminescence; % of Δ7-dafachronic acid response; activation, % at 6.8 µM; 3,400 compounds, 61% hits; AID 743032;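 active = mean activation across triplicate tests above the threshold derived from the earlier primary screen, cut at about 5.5% in these data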;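 note: 0% = DMSO only wells and 100% = 3 µM Δ7-dafachronic acid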
hgDAF12 conf – hgDAF-12 agonism, confirmation assay; shares compounds with hgDAF-12 ag; HEK293 GAL4-hgDAF12 luciferase reporter, agonist mode; percent of butyrate response; activation, % at 6.8 µM; 3,300 compounds, 80% hits; AID 743050;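 active = mean activation over triplicate wells above the hit cutoff derived from the earlier primary screen, cut at about 11% in these data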;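 note: 0% = DMSO low control and 100% = 2 mM sodium butyrate high control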
LXR ag 2 – activates human LXR-beta, counter-screen for DAF-12 agonists. shares compounds with hgDAF-12 ag. HEK293 Gal4-LXR luciferase reporter, 24 h. activation, % at 6.8 µM. 3,300 tested, under 10 active. AID 743051;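 active = mean activation of the triplicate above a set limit carried over from the primary screen, none filed active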
* = called active by the depositor; . = no result shown. This is a sample that favours compounds with a hit; in the whole collection about 4.8% have one here.

SMILES | SMARCA2 act | DAX1 inh-1 | ssDAF12 agonist | hcDAF-12 act | hgDAF-12 ag | DAX1 inh-2 | LXR ag | hcDAF12 ag | hgDAF12 conf | LXR ag 2
Cc1ccc(C(=O)CNc2cc(C)ccc2C)cc1 | -2.2 | 0.9 | -0.3 | 0.6 | 0.7 | -0.5 | . | . | . | .
Cc1noc(C)c1CSc1nc2ccccc2[nH]1 | -1.3 | 0.1 | -1.3 | -0.5 | -0.7 | 0.4 | . | . | . | .
CCCC/C(=N\NC(=O)c1ccc(Br)o1)c1ccccc1 | 3.5 | 1.5 | -0.5 | 1.3 | 8.1 | 2.0 | . | . | . | .
N#C/C(=N\Nc1ccc([N+](=O)[O-])cc1)C(=N)N1CCOCC1 | 4.2 | 3.6 | -0.4 | -0.1 | 4.0 | 0.2 | . | . | . | .
Cc1ccc(-c2cc(-c3ccc(C)cc3O)[nH]n2)cc1 | 0.6 | 5.1* | 2.9* | 15.1* | 19.1* | 3.2 | 1.6 | 10.4* | 22.2* | 1.1
Brc1ccc(-n2cnc(-c3ccccc3)c2)cc1 | 0.4 | 5.4* | 0.2 | 7.2* | 20.5* | 2.8 | 1.1 | 2.9 | 20.5* | 1.1
O=C(Nc1ccc2ccccc2n1)c1ccccc1 | 5.5 | 3.9 | 1.1* | 13.2* | 19.7* | 1.7 | 2.2 | 12.2* | 20.8* | 1.0
c1cncc(-c2noc(-c3ccc4ccccc4c3)n2)c1 | 4.0 | -0.1 | 1.0* | 8.8* | 16.6* | 2.6 | 1.2 | 5.0 | 18.6* | 1.2
O=C(CSc1cn(Cc2ccccc2)c2ccccc12)Nc1nccs1 | 1.2 | 2.4 | 1.1* | 9.7* | 23.7* | 8.9* | 1.3 | 8.9* | 17.7* | 1.0
CN(C)CCC(=O)c1ccc2c(c1)OCO2 | -1.0 | 3.5 | -1.1 | -0.8 | -1.4 | -0.2 | . | . | . | .
Cn1c(NC(=O)CCc2ccccc2)cc(=O)n(C)c1=O | 5.7 | 0.6 | 1.6* | 9.4* | 14.1* | 4.1* | 0.8 | 7.5* | 12.8* | 0.5
Cc1cc(C(=O)Nc2ccc3ccccc3c2)c(C)o1 | 4.1 | 1.7 | 1.7* | 8.5* | 18.2* | 2.7 | 2.0 | 10.9* | 21.3* | 1.3
O=C(Nc1ccc2ccccc2n1)c1ccccc1Br | 1.0 | 1.0 | 3.8* | 16.3* | 18.8* | 2.1 | 1.3 | 9.5* | 18.2* | 1.0
CSc1ccc(NC(=O)Nc2cc(C)ccn2)cc1 | 1.0 | 2.2 | 0.9* | 7.0* | 19.2* | 3.0 | 2.0 | 9.5* | 17.6* | 1.2
COC(=O)[C@@]12C[C@@H](CC(=O)N3CCC(c4ccccc4)CC3)C(=O)N(Cc3ccco3)C1=CCC(C)(C)C2 | -3.6 | . | -1.3 | -0.6 | -4.9 | 0.8 | . | . | . | .
Cc1cc(N2CCN(C)CC2)nc2ccc(NC(=O)c3ccc(Br)o3)cc12 | 1.9 | 1.1 | -1.0 | -0.3 | 1.3 | 0.2 | . | . | . | .
C=C(C)Cn1c(N2CC(C)CC(C)C2)nc2c1c(=O)[nH]c(=O)n2C (stereo not given) | -0.3 | 0.4 | -1.5 | -0.8 | 0.7 | -0.3 | . | . | . | .
O=C(c1ccc(C(F)(F)F)cc1)N1CCC(=O)N([C@H](COCc2ccc(Cl)cc2)Cc2ccccc2)CC1 | -1.8 | . | -0.1 | 0.2 | 3.2 | -1.1 | . | . | . | .
Cc1nc2ccc(NC(=O)c3cc(Cl)ccn3)cc2s1 | 6.3 | 4.0 | 0.1 | 7.0* | 16.4* | 3.5 | 1.4 | 5.8* | 15.4* | 0.9
CC(C)OC(=O)c1ccc2nc3ccccc3nc2c1 | 4.7 | 3.2 | 1.2* | 7.8* | 17.3* | 1.8 | 1.8 | 8.1* | 16.5* | 0.8
O=C(COC(=O)c1cccc(C(=O)OCC(=O)c2ccc(Br)cc2)n1)c1ccc(Br)cc1 | 0.7 | -0.4 | -1.2 | -1.9 | -0.3 | 0.9 | . | . | . | .
COc1ccc(OCCCCOc2ccccc2Cl)cc1 | -0.1 | -0.1 | -1.9 | -2.3 | 0.9 | 0.3 | . | . | . | .
O=C(Nc1ccc2ccccc2c1)c1ccc(Cl)cc1 | 6.1 | 3.9 | 1.7* | 6.8* | 16.1* | 3.8* | 2.2 | 9.4* | 22.1* | 1.2
Cc1ccccc1NS(=O)(=O)c1ccc(C)c(C(N)=O)c1 | 0.3 | 0.8 | -1.7 | 0.1 | 1.4 | 0.1 | . | . | . | .
COc1cccc(NC(=O)c2ccc3c(c2)OCO3)c1 | 4.2 | -0.1 | 2.8* | 7.1* | 13.9* | 3.2 | 1.3 | 8.2* | 17.0* | 0.8
SMILES | SMARCA2 act | DAX1 inh-1 | ssDAF12 agonist | hcDAF-12 act | hgDAF-12 ag | DAX1 inh-2 | LXR ag | hcDAF12 ag | hgDAF12 conf | LXR ag 2
Cc1cccc(Nc2nc(-c3ccc(F)c(C)c3)cs2)n1 | 5.4 | 5.4* | 1.2* | 9.0* | 13.7* | 2.1 | 1.1 | 7.7* | 17.1* | 0.9
CCN(CC)CCCNc1ccc(-c2nnc(-c3ccc(OCC(C)C)cc3)o2)cn1 | -6.7 | -1.6 | -1.6 | -1.9 | 1.0 | 0.0 | . | . | . | .
COc1cccc(NC2SC(=O)N(c3ccccc3)C2=O)c1 (stereo not given) | 8.0* | 1.3 | 0.3 | 7.1* | 13.8* | 5.5* | 0.5 | 3.1 | 10.9* | 0.3
COc1ccc(C(=O)O)cc1NC(=S)NC(=O)c1ccc(-c2ccc(Cl)cc2)o1 | 0.4 | 0.0 | -1.1 | -1.3 | -0.8 | -0.7 | . | . | . | .
COc1ccccc1C(=O)NNC(=O)c1ccccc1F | 5.9 | 1.2 | 1.5* | 11.3* | 16.3* | 2.6 | 1.0 | 10.7* | 14.9* | 0.6
CC(C)CCN(C(=O)Cc1ccccc1F)c1c(N)n(Cc2ccccc2)c(=O)[nH]c1=O | 2.6 | -0.5 | -1.1 | -0.2 | -0.2 | -0.2 | . | . | . | .
NNC(=O)c1nc2ccccc2s1 | 1.6 | 1.4 | 0.4 | 2.1 | 5.4 | 3.2 | . | . | . | .
CCOC(=O)c1csc(-c2sccc2Br)n1 | 4.6 | 3.1 | 0.9* | 7.0* | 15.8* | 2.9 | 0.9 | 5.8* | 16.4* | 1.0
Cc1ccc(S(=O)(=O)NC(C(=O)OCC(=O)NC2CCS(=O)(=O)C2)C(C)C)cc1 (stereo not given) | -1.4 | -0.6 | -1.1 | -0.5 | -1.1 | 1.4 | . | . | . | .
COc1ccc2c(CN(Cc3ccccc3)Cc3ccccc3)cc(=O)oc2c1 | 2.3 | . | -1.1 | -1.3 | 1.5 | -0.7 | . | . | . | .
O=C(NC1CCCC1)c1cc(-c2ccccc2Cl)on1 | 6.1 | 0.9 | 0.4 | 8.0* | 14.0* | 1.3 | 0.8 | 3.3 | 16.3* | 0.5
Cc1cc(C(=O)N2CCc3ccccc3C2)n[nH]1 | -0.5 | 0.9 | -0.4 | 2.2 | -0.3 | 0.2 | . | . | . | .
c1ccc(CSc2nc3ccccc3[nH]2)cc1 | 2.1 | 3.2 | 0.6 | 8.6* | 22.0* | 3.8* | 1.1 | 7.4* | 16.7* | 0.7
CNC(=O)c1cc2c(s1)CCCCCC2 | -2.8 | 0.8 | -1.0 | -0.3 | -1.5 | -0.2 | . | . | . | .
